Our source for the inhibition values is PubChem BioAssay AID1947 (The Scripps Research Institute Molecular Screening Center, 2009).

The campaign covered roughly 300,000 compounds. About 990 (0.33%) were called active.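 Rule for the calls: active = inhibition above the screen mean inhibition plus 3 SD, computed separately per campaign (cut at about 18% in these data); inactive = the rest.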 This excerpt belongs to a sample that is enriched for actives.

The assay deals with Fam108B (ABHD17B) serine hydrolase [Mus musculus]. Briefly: inhibition of Fam108B (ABHD17B) hydrolase – biochemical, fluorescence polarization, counter-screen for RBBP9 inhibitor project, primary screen (AID 1947).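 Note: inhibitors lower polarization as less probe binds the enzyme.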 Particulars: recombinant Fam108B, FP-Rh probe fluorescence polarization; at 9.51 µM; hits give high values. In general terms: In fluorescence polarisation assays a small probe gives low polarisation when free and higher when bound to something large.
The term inhibition denotes the change of the read-out against control, counted positive when it falls. For `COc1ccc2oc(C(=O)N(CC(C)C)C3CCS(=O)(=O)C3)c(C)c2c1` (stereo unspecified), the inhibition was 3.82% (inactive).

Take `CC(=O)Nc1cccc(Nc2nc(-c3cccs3)nc3ccccc23)c1`: the inhibition was -19.2% (inactive).

Turning to `O=C(Cn1ncc2c3ccccc3n(Cc3ccccc3)c2c1=O)NCCCN1CCOCC1`, the inhibition is -3.84% (inactive). The result for `COCCNC(=O)Nc1ccc2nc(-c3ccco3)c(-c3ccco3)nc2c1` reads 63.8% (active); that for `Oc1oc(-c2ccccc2Br)nc1/C=N/c1ccccn1`, 25.5% (active). The result for `COCCNC(=O)c1ccccc1NS(=O)(=O)c1ccc(C)c([N+](=O)[O-])c1` reads -2.57% (inactive); that for `O=C(O)COc1ccc(-c2nccc(-c3cccs3)n2)cc1`, -4.89% (inactive). Under `COc1ccc2nc(NC(=O)NC3CCCCC3)sc2c1` stands 4.3% (inactive); under `C=CCCC(=O)Nc1nc(C)c(-c2csc(Nc3ccc(Cl)cc3)n2)s1`, -6.01% (inactive).

For the compound `O=C(NN=C1CCC(=NNC(=O)c2cccnc2)CC1)c1cccnc1`, the inhibition is -0.8% (inactive). With `O=C(COC(=O)CCCNC(=O)c1ccc(Cl)cc1)Nc1cc(Cl)ccc1Cl`, the inhibition was 4.35% (inactive). Under `COc1ccc(Nc2nc(-c3cccnc3)nc3ccccc23)cn1` stands -1.81% (inactive); under `COc1ccc2nc(Nc3nc4cc5c(cc4s3)OCCO5)sc2c1`, 33.1% (active); under `CC(C)(C)C(=O)Nc1c(Br)c(C2CC2)nn1-c1ccccc1`, 1.83% (inactive). The result for `COc1ccc(OCC(O)CN(C)C(=O)C(C)Oc2ccccc2)cc1` (stereo unspecified) reads 3.54% (inactive). The result for `CC(Cc1cccs1)N(Cc1ccc(Cl)cc1)C(=O)c1ccncc1` (stereo unspecified) reads 0.27% (inactive); that for `COc1cccc(C(=O)N2CCC(n3nccc3NC(=O)C3CCOC3)CC2)c1` (stereo unspecified), 5.08% (inactive).

On to `CC1C(=O)C(C)C(c2ccc(O)cc2)NC1c1ccc(O)cc1` (stereo unspecified), for which the inhibition is -5.96% (inactive).

Regarding `COc1ccc(NS(=O)(=O)c2cc(NC(=O)CC(=O)c3ccc([N+](=O)[O-])cc3)ccc2C)cc1`, the inhibition was 18.6% (active). On to `O=C(CCCN1C(=O)/C(=C/c2cccs2)SC1=S)Nc1ccc(O)cc1`, for which the inhibition is -3.39% (inactive).

`CCOc1ccc2nc(/N=C/c3nc(-c4ccccc4)oc3O)sc2c1`: the inhibition is 5.88% (inactive). The result for `CSCCC1NC2(C(=O)Nc3ccc(Cl)cc32)[C@@H]2C(=O)N(C3CCCC3)C(=O)[C@H]12` (stereo partly specified) reads -1.72% (inactive); that for `Cc1cccc(COc2ccccc2/C=N/Nc2ccc([N+](=O)[O-])cc2)c1`, 23% (active). As for `O=C(CN1CCN(Cc2ccc(F)cc2Cl)C1=O)NCc1cccs1`, the inhibition is 2.32% (inactive). On to `Cc1nn(Cc2ccc(F)cc2)c(C)c1NC(=O)c1noc2c1CCc1ccccc1-2`, for which the inhibition is -3.92% (inactive). Under `COCC(C)NC(=O)CSc1nc2nn(-c3ccccc3)c(=O)c-2c2n1CCCCC2` (stereo unspecified) stands 0.63% (inactive). Take `C=CCn1c(SCc2csc(C)n2)nc2scc(-c3ccc(C)o3)c2c1=O`: the inhibition is 0.24% (inactive). Under `CCOc1ccc(N2CC(C(=O)NCCN3C(=O)S/C(=C\c4cccnc4)C3=O)CC2=O)cc1` (stereo unspecified) stands 0.71% (inactive); under `COc1ccc(C2NC(=O)c3ccccc3N2)cc1` (stereo unspecified), -0.94% (inactive). On to `COC(=O)CSc1nccc(-c2cccs2)n1`, for which the inhibition is 25.3% (active).

In the case of `CCn1c(SCc2ccccc2)nc2c(c1=O)SCC2`, the inhibition was 5.08% (inactive). `Cc1cc2nc3c(=O)n(Cc4ccccc4)c(=O)[nH]c3nc2cc1N`: the inhibition is 20.1% (active). Under `CC(C)CCN1CCN=C1N(C)C` stands -3.1% (inactive). The result for `O=[N+]([O-])c1ccc(N/N=C/c2ccccc2)cc1` reads 5.14% (inactive). With `COc1ccccc1C1=Nc2cccc3cccc(c23)N1`, the inhibition was 6.45% (inactive).

As to `CCn1cc(CN2CCCC(CNS(=O)(=O)Cc3ccccc3)C2)cn1` (stereo unspecified), the inhibition was -2.99% (inactive). The result for `CCCC(=O)Nc1ccc2c(c1)nc(CCNC(=O)c1ccco1)n2C` reads 3.43% (inactive); that for `C=CCn1c(=S)[nH]c2scc(-c3ccco3)c2c1=O`, 18.5% (active); that for `N/C(=N\OC(=O)CCc1ccccc1)c1cccnc1`, -0.43% (inactive). Under `CC(/C=N/NC(=O)c1cc(-c2ccc3ccccc3c2)n[nH]1)=C\c1ccco1` stands -15.2% (inactive); under `CCOc1cnc(-c2c(-c3ccccc3Cl)noc2C)o1`, -3.64% (inactive). Take `Cc1ccccc1NC(=O)CSC1=NCCN1`: the inhibition is -0.3% (inactive). Under `CC(=O)Nc1ccc(Oc2ccc3c(c2)C(=O)NC3=O)cc1` stands 0.73% (inactive). The result for `CC(/C=N/NC(=O)c1ccncc1)=C\c1ccco1` reads -1.58% (inactive).

With `Cc1cc(C)c(S(=O)(=O)n2cc(C(C)C(N)C(=O)O)c3ccccc32)c(C)c1` (stereo unspecified), the inhibition was -1.29% (inactive). Under `CCC(C)N(C(=O)COC(=O)c1nc(Cl)ccc1Cl)C1CCS(=O)(=O)C1` (stereo unspecified) stands 4.9% (inactive).

In the case of `O=C(O)c1cccc(N2C(=O)Nc3ccccc3N2O)c1`, the inhibition was 0.58% (inactive). Consider `O=C(O)CCN=C1CCc2ccccc2N1`, for which the inhibition is 9.07% (inactive). With `COc1ccc(C2=Nc3cc(C)ccc3OC2)cc1`, the inhibition was -0.41% (inactive). Under `CSc1c(SCc2ccccc2)cnn(Cc2ccccc2)c1=O` stands 52.1% (active).

On to `CC[N+](C)(CC)CCC[n+]1c(-c2ccccc2)c2cc(N)ccc2c2ccc(N)cc21`, for which the inhibition was 74.1% (active). The result for `O=C(CCNC(=O)C1CCN(S(=O)(=O)c2ccccc2)CC1)NC1CC1` reads -1.2% (inactive); that for `Cc1cc(-c2csc(N)n2)c(C)n1Cc1ccccc1`, 1% (inactive).

For `CCOc1ccc(NC(=O)COc2ccc(S(=O)(=O)N3CCCC3)cc2)cc1`, the inhibition was -2.57% (inactive). Consider `COC(=O)c1sc(=S)n(-c2ccc(Cl)cc2)c1C`, for which the inhibition was 0.66% (inactive). As to `Cc1cc(/C=N/NC(=O)c2cccnc2)c(C)n1CC(C)C`, the inhibition is 0.13% (inactive). Consider `CC1=CC2=NC(=O)CC(C)(C(=O)N(CC(=O)NC(C)(C)C)Cc3ccccc3)N2C=C1` (stereo unspecified), for which the inhibition is 0.82% (inactive). Under `COc1ccc(-c2csc(NC(=O)COC(=O)c3ccc(Br)o3)n2)cc1` stands -1.38% (inactive); under `O=C(CN(Cc1ccccc1)C(=O)CCC(=O)Nc1ccccn1)NCCc1ccccc1`, 0.27% (inactive); under `NS(=O)(=O)c1ccc(CCNC(=O)c2nc(CS(=O)(=O)c3ccc(Cl)cc3)no2)cc1`, 1.62% (inactive). In the case of `Cc1cc(C)c2c(Cn3ccnc3)cc(=O)oc2c1`, the inhibition is -0.08% (inactive). Under `Cc1[nH]n(C(N)=S)c(=O)c1N=Nc1ccc(Cl)cc1Cl` stands 20.8% (active); under `C/C=C/C(=O)Nc1ccc(N2CCN(c3ccc(C(F)(F)F)cn3)CC2)nc1`, 8.22% (inactive). On to `Cc1ccc(-c2ccnc3[nH]n(-c4ccccc4)c(=O)c23)cc1`, for which the inhibition was -1.58% (inactive). Under `CC(C)[C@H](NC(=O)N1CC(=O)Nc2ccccc21)C(=O)N[C@@H](Cc1c[nH]c2ccccc12)C(=O)O` stands 0.98% (inactive); under `Cc1c(C(=O)N2CCCc3ccccc32)oc2ccccc12`, 0.38% (inactive); under `CCCCC(=O)Nc1nc(C)c(-c2csc(Nc3ccc(Cl)cc3)n2)s1`, 20.4% (active). With `CC[C@H]1OC(=O)[C@H](C)[C@@H](O[C@H]2C[C@@](C)(OC)[C@@H](O)[C@H](C)O2)[C@H](C)[C@@H](O[C@@H]2O[C@H](C)C[C@H](N(C)C)[C@H]2O)[C@](C)(O)C[C@@H](C)[C@@H]2N[C@@H](COCCOC)O[C@H]([C@H]2C)[C@]1(C)O`, the inhibition was -4.04% (inactive). As for `CC(CC(=O)N1CCN(c2ccccc2)CC1)S(=O)(=O)c1ccc2c(c1)NC(=O)CS2` (stereo unspecified), the inhibition is -0.25% (inactive). As to `Cc1ccc(NS(=O)(=O)c2ccc(C)c(NC(=O)COc3ccc4ccccc4c3)c2)c(C)c1`, the inhibition was -29.8% (inactive). The result for `FC(F)(F)c1cc(-c2ccco2)nc(NCc2ccc(Cl)cc2)n1` reads -10.7% (inactive); that for `Cc1ccc(-c2ccnc3nc(Sc4ncc(C(F)(F)F)cc4Cl)nn23)cc1`, -3.23% (inactive). The result for `O=C(COc1ccccc1)Nc1nonc1NC(=O)COc1ccccc1` reads -1.87% (inactive); that for `Cc1cc(=O)oc2c3c(cc(OCC(=O)NCc4ccccn4)c12)OC(C)(C)CC3`, -1.76% (inactive).

For `CCCCCCC(=O)Nc1nc(C)c(-c2csc(Nc3cc(Cl)ccc3OC)n2)s1`, the inhibition is 11.8% (inactive). The result for `COc1ccc(OCc2nnc3n2N=C(c2ccccc2)C(CC(=O)O)S3)cc1` (stereo unspecified) reads -0.94% (inactive); that for `COc1cc(/C=C/C(=O)OCC(=O)Nc2cccc(Oc3ccccc3)c2)ccc1O`, 6.01% (inactive). Under `c1ccc(CSc2nnc(-c3ccco3)c(-c3ccco3)n2)cc1` stands 19.7% (active). Regarding `O=C(NCc1ccccn1)c1ccc2nc(-c3ccco3)c(-c3ccco3)nc2c1`, the inhibition was 39.1% (active). As for `CCC(C)[C@H]1COCCS(=O)(=O)N1Cc1ccc(C)cc1` (stereo partly specified), the inhibition was -0.44% (inactive). As to `CC(=O)NC1=NN(C(C)=O)C(C)(c2ccc(Cl)s2)S1` (stereo unspecified), the inhibition is -2.49% (inactive). Under `COc1ccc(-c2csc(NC(=O)COC(=O)Cc3ccc(Cl)cc3Cl)n2)cc1` stands 25.7% (active).

For `CCc1ccc2ncc(C(=O)c3ccccc3)c(N3CCOCC3)c2c1`, the inhibition is 0.71% (inactive).

With `CCC(=O)Nc1cccc(C2=NOC3(C2)C[C@@H](C(N)=O)N(C(=O)c2cc([N+](=O)[O-])cc([N+](=O)[O-])c2C)C3)c1` (stereo partly specified), the inhibition is 3.54% (inactive). As for `O=c1cc(O)nc(SCc2ccccc2Cl)[nH]1`, the inhibition was -1.05% (inactive). As for `COc1ccc(Nc2ncc(C(=O)N3CCN(c4ccccc4OC)CC3)c3ccccc23)cc1`, the inhibition is 5.14% (inactive). Take `COCCN1CCn2c(nc3cc(NS(C)(=O)=O)ccc32)C1`: the inhibition was 2.47% (inactive). With `COc1ccc2oc(=O)c(C(=O)NCc3ccccn3)cc2c1`, the inhibition was 1.13% (inactive). In the case of `Cc1ccc(C2C3=C(Nc4[nH]n(-c5ccccc5)c(=O)c42)c2ccccc2C3=O)cc1` (stereo unspecified), the inhibition was 34.1% (active). The result for `O=C(CCCn1c(SCC(=O)c2ccc(F)cc2)nc2ccccc2c1=O)NCc1ccco1` reads -1.64% (inactive). The result for `CN(C)C(=O)c1cccn(Cc2cccc(C(F)(F)F)c2)c1=O` reads 0.5% (inactive).
